In PubChem BioAssay AID485358 (National Center for Advancing Translational Sciences (NCATS), 2010):
Hit rate of the full screen: of about 340,000 compounds, about 1,800 (0.53%) were called active. The full list was thinned out, with actives kept by preference. Unmarked numbers belong to inactive results.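 How the source made its calls: active means activation over 3 SD above normal in the single-dose calcium agonist read (cut at about 30% in these data); inactive means the rest.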

Each molecule was assayed against D(2) dopamine receptor (Homo sapiens) (UniProt P14416) (assay: HTS Assay for Allosteric Agonists of the Human D2 Dopamine Receptor: Primary Screen for Agonists). Conditions: HEK293 T-REx D2 cells, calcium flux agonist mode; at 2 µM; hits give high values.
D(2) dopamine receptor (Homo sapiens), sequence (P14416 whole entry, looked up): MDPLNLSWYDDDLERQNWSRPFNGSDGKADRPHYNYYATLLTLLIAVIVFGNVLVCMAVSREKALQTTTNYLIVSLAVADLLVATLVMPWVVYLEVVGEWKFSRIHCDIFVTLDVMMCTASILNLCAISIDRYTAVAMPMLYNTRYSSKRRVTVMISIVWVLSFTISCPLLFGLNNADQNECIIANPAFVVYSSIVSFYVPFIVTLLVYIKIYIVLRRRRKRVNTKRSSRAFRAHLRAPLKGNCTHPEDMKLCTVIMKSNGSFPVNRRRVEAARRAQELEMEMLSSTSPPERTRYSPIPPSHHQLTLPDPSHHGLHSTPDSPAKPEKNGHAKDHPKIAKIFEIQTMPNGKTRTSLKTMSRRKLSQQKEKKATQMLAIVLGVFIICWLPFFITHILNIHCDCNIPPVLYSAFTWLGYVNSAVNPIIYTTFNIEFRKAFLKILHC
Summary of the method: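 Tetracycline-induced HEK293 Trex cells with D2 receptor force-coupled to calcium signaling, plated overnight at 30 C and loaded with no-wash calcium dye. Calcium flux read kinetically for 180 s after compound addition; responses flag agonists.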
Further: 0% is about no effect.

Row | SMILES | activation
1 | CCn1cc(C(=O)N2CCN(Cc3ccc4c(c3)OCO4)CC2)c2cc(OC)c(OC)cc2c1=O | 51.1% (active)
2 | Cc1cc(NC(=O)CSc2ncc(C(=O)Nc3ccc(Cl)cc3)c(=O)n2C)no1 | 0.675%
3 | COc1ccc(C(=O)N[C@H](C(=O)NCc2ccccc2)C(C)C)cc1 | -0.577%
4 | CCCCN1C(=O)c2[nH]nc(-c3ccccc3O)c2C1c1cccc(OCc2ccccc2)c1 (stereo not drawn) | -0.42%
5 | CC1CCN(CC(O)COc2ccc(C(=O)c3ccccc3)cc2)CC1 (stereo not drawn) | -0.0837%
6 | CCCCNC(=O)CSc1nc2cc3c(cc2c(=O)n1CCCCCC(=O)NCc1ccc2c(c1)OCO2)OCO3 | 0.322%
7 | N#Cc1ccsc1NC(=O)CN1CCN(S(=O)(=O)c2cc(Cl)ccc2Cl)CC1 | 3.35%
8 | Cn1nnnc1SCCCNCc1ccc(Cl)cc1 | 0.973%
9 | COc1cccc(OC)c1OCCN1CCN(C(=O)c2ccco2)CC1 | 87.8% (active)
10 | COc1ccc(-c2cc(C(=O)N3CCN(Cc4ccc5c(c4)OCO5)CC3)on2)cc1OC | -0.524%
11 | COc1cccc(NC(=O)N2CCN(C(=O)c3nsc4ccccc34)CC2)c1 | -0.159%
12 | CCN(CC)S(=O)(=O)c1ccc2c(c1)N(CC(=O)NCc1ccccc1)C(=O)CS2 | -0.489%
13 | Cc1cccc(-c2nnc(SCC(=O)N3CCCc4ccccc43)o2)c1 | -1.45%
14 | O=C(CN1CCN(c2cccc(Cl)c2)CC1)Nc1ccc(S(=O)(=O)N2CCOCC2)cc1 | 56.5% (active)
15 | O=C(C(Cl)Cl)N1CCN(c2ccccn2)CC1 | 4.39%
16 | COc1cc(C(=O)N2CCN(c3ccc(Nc4ccc(C)cc4)nn3)CC2)cc(OC)c1OC | -0.205%
17 | CC(C)c1ccc(OCC(O)CN2CCN(c3ccccn3)CC2)cc1 (stereo not drawn) | 66.2% (active)
18 | COC(=O)c1ccc(Cn2c(SCC(=O)N(C)c3ccccc3)nc3ccccc32)cc1 | 0.816%
19 | Cc1cc(=O)c2cc(C(=O)Nc3cccc(C)c3C)ccc2[nH]1 | 1.06%
20 | COc1ccc(N2CCN(S(=O)(=O)c3ccc(-c4coc(C)n4)cc3)CC2)cc1 | -0.462%
21 | COc1ccc(-c2nn(CC(=O)Nc3ccccc3F)c3c2cnc2ccc(F)cc23)cc1 | 0.341%
22 | Cc1nc(SCC(=O)N2CCN(c3ccccc3)CC2)[nH]c(=O)c1C | 16%

Row | SMILES | activation
23 | O=C(C1CCN(Cc2ccc(Cl)cc2)CC1)N1CCN(Cc2ccc3c(c2)OCO3)CC1 | 0.973%
24 | Cc1ccc(NC(=O)O/N=C/c2cccc([N+](=O)[O-])c2)cc1 | 1.09%
25 | O=C(Cc1ccc(Br)cc1)N1CCN(c2ccccn2)CC1 | 0.551%
26 | Cc1nc(CN2CCN(C(=O)CCc3nnc(Cc4c[nH]c5ccccc45)o3)CC2)cs1 | 0.942%
27 | O=C(c1ccc(Cl)cc1)c1ccc(OCC(O)CN2CCCCC2)cc1 (stereo not drawn) | 0.406%
28 | COc1cc(OC)c(NC(=O)Cc2ccc(-n3c(C)nc4cccnc43)cc2)cc1Cl | -0.621%
29 | Cc1ccc2ncc(C(=O)Nc3ccc(OC(F)(F)F)cc3)c(=O)n2c1 | -0.574%
30 | CCCC(=O)N1c2ccc(-c3csc(N)n3)cc2CC1C (stereo not drawn) | 0.868%
31 | Cc1ccccc1C(=O)N(Cc1ccc(N(C)C)cc1)CC1CCCO1 (stereo not drawn) | -0.0491%
32 | COc1ccc(S(=O)(=O)NCC(c2ccc(N(C)C)cc2)N2CCCC2)cc1 (stereo not drawn) | -2.12%
33 | CCc1cccc(CC)c1NC(=O)Cn1c(=O)c(-c2cc(C)ccc2NC(C)=O)nc2ccccc21 | 0.924%
34 | c1ccc(-c2cnc(CN3CCN(c4ccccc4)CC3)o2)cc1 | 40% (active)
35 | O=C(CN1CCCCCC1)Nc1ccc(S(=O)(=O)N2CCCCC2)cc1 | -2.81%
36 | CCc1cc2c(cc3c(=O)n(CC(=O)NCCc4ccc(OC)c(OC)c4)ncn32)s1 | -0.234%
37 | O=C(NC1CC(=O)N(c2ccc(F)cc2)C1)C1CCCCC1 (stereo not drawn) | 1.31%
38 | CCCN(CCC)C(=O)C1CCCN(c2ncnc3c2nc2n3CCCCC2)C1 (stereo not drawn) | 0.0903%
39 | CCN(CC)c1ccc(NC(=O)Cn2nc3c(cc2=O)CCCC3)c(C)c1 | -1.68%
40 | Cc1ccccc1Nc1nc(N)nc(CSc2ccccc2)n1 | 0.151%
41 | COc1ccccc1Cc1nc2ccccc2nc1SCC(=O)N1CCCc2ccccc21 | 1.06%
42 | COc1ccc(OC)c(-c2noc(N3CCN(c4cc(Cl)ccc4C)CC3)n2)c1 | 0.838%
43 | O=C(O)/C=C/c1ccc(S(=O)(=O)N2CCCCCC2)cc1 | 19.8%
44 | O=C(OCc1nc2ccccc2[nH]1)C1CCCCC1 | 41.5% (active)

Row | SMILES | activation
45 | CCN1CCN(c2ncnc3c2cnn3-c2ccc(C)c(C)c2)CC1 | 0.887%
46 | CCOc1ccc(CNC(=O)c2ccc(CS(=O)c3ccccc3)o2)cc1 (stereo not drawn) | -0.363%
47 | O=C(NCCc1ccc(Cl)cc1)c1ccc2c(c1)N(Cc1ccc(F)cc1)C(=O)CS2 | -0.585%
48 | CCOC(=O)c1c(C)[nH]c(CCC(=O)Nc2ccc(OC)c(OC)c2)c1C | -0.832%
49 | O=C(CN1CCN(c2ncccn2)CC1)Nc1ccccc1C(F)(F)F | 57.8% (active)
50 | CCn1c(=O)cc(OCC(=O)NCCCN2CCN(c3cccc(Cl)c3)CC2)c2ccccc21 | 72.9% (active)
51 | COc1ccccc1NC(=O)CCN1CCN(c2ccc(Cl)cc2)CC1 | -0.695%
52 | Cn1c(C(=O)NCCc2ccsc2)cc2c(=O)n(C)c3ccccc3c21 | 0.0188%
53 | COc1ccc2c(CN3CCN(S(=O)(=O)c4cccs4)CC3)cc(=O)oc2c1 | 1.59%
54 | O=C(CCN1CCN(C/C=C/c2ccccc2)CC1)Nc1cccc(F)c1 | 1.58%
55 | CSc1cccc(NC(=O)CN2C(=O)CCc3cc(S(=O)(=O)N4CCCCC4)ccc32)c1 | 1.49%
56 | Cc1ccccc1Nc1nc(N)nc(CSc2nnc3ccccn23)n1 | 0.185%
57 | CC(=O)NCC(O)c1ccc([N+](=O)[O-])cc1 (stereo not drawn) | -2.19%
58 | COc1ccc(OC)c(C(=O)c2ccc(C(=O)N3CCN(Cc4csc(C)n4)CC3)cc2)c1 | 37.6% (active)
59 | CC1=Nc2cc(C(=O)NCc3ccc(C)cc3)ccc2Sc2ccc(Cl)cc21 | 0.834%
60 | COc1ccc(NC(=O)C2CCN(c3ccc(Sc4ccc(C)cc4)nn3)CC2)c(OC)c1 | -0.0405%
61 | O=C(CNCc1cccs1)Nc1cc(S(=O)(=O)N2CCCC2)ccc1Cl | 57.6% (active)
62 | CCc1ccc(NC(=O)C(C)OC(=O)/C=C/c2cccc([N+](=O)[O-])c2)cc1 (stereo not drawn) | -0.67%
63 | Cn1ccc2cc(S(=O)(=O)N3CCCC(C(=O)NCc4ccccc4F)C3)ccc21 (stereo not drawn) | -0.715%
64 | CCOC(=O)N1CCN(CCC(=O)Nc2ccccc2)CC1 | 0.607%
65 | Cc1ccc(F)cc1NC(=O)N1CCCN(c2ccc(C(F)(F)F)cn2)CC1 | 0.948%
66 | COc1cc(C(=O)NCC(c2ccc(Cl)cc2)N2CCOCC2)cc(OC)c1OC (stereo not drawn) | -0.027%

Row | SMILES | activation
67 | O=C(CSc1n[nH]c(=O)n1-c1ccccc1)Nc1ccccc1C(F)(F)F | 0.222%
68 | CCOCCCn1c(SCC(=O)Nc2ccc(CC)cc2)nc2ccccc2c1=O | 0.545%
69 | O=S(=O)(c1cc(Cl)ccc1Cl)N1CCN(Cc2ccco2)CC1 | -1.47%
70 | O=C(CSc1nc2c(c(=O)[nH]1)CN(Cc1ccc3c(c1)OCO3)CC2)Nc1cc(F)ccc1F | 0.843%
71 | COc1cc(OC)c2ccc(=O)oc2c1C(CCN1CCN(c2ccccc2)CC1)c1ccc2c(c1)OCO2 (stereo not drawn) | 78.4% (active)
72 | O=C(CC(c1ccccc1)c1ccccc1)NCC(O)c1ccc([N+](=O)[O-])cc1 (stereo not drawn) | -0.594%
73 | COc1cccc(NC(=O)C2CCCN(c3ncnc4c3nc3n4CCCCC3)C2)c1 (stereo not drawn) | 60.2% (active)
74 | CCS(=O)(=O)N1CCC(C(=O)N2CCN(c3ccccc3)CC2)CC1 | 4.45%
75 | CCCCCC(=O)NC(=S)NNC(=O)c1ccc([N+](=O)[O-])cc1 | 2.53%
76 | Cc1ccc(CNC(=O)c2cccc3c2C(=O)c2ccc(N4CCC(C)CC4)cc2S3(=O)=O)cc1 | 32% (active)
77 | CCCN(CCC)CCNC(=O)Cn1cnc2sc(C)c(S(=O)(=O)N3CCC(C)CC3)c2c1=O | 0.0784%
78 | COc1ccc(OC)c2sc(N3CCN(C(=O)C4COc5ccccc5O4)CC3)nc12 (stereo not drawn) | -0.0345%
79 | COc1ccc(C2=NC3(CCCCC3)N(CC(=O)Nc3ccc(C(C)C)cc3)C2=O)cc1 | -0.0796%
80 | CS/C(=C\C(=O)c1ccco1)Nc1ccccc1Cl | 34.5% (active)
81 | OC(COCc1ccco1)CN1CCN(c2ccccc2)CC1 (stereo not drawn) | 85.6% (active)
82 | O=C(NCc1cccs1)C1CCN(S(=O)(=O)c2ccc(Cl)cc2)CC1 | 0.13%
83 | O=C(c1ccc(Br)o1)N1CCN(CCOc2ccccc2)CC1 | 67.9% (active)
84 | CC(C)c1ccc(C2CC(=O)N3CN(C4CCCCC4)CSC3=C2C#N)cc1 (stereo not drawn) | 0.111%
85 | COc1cc(C(CCN2CCN(c3ccccc3)CC2)c2c(OC)cc(OC)c3ccc(=O)oc23)cc(OC)c1OC (stereo not drawn) | 25.6%
86 | Oc1c(C(c2ccc(F)cc2)N2CCN(Cc3ccccc3)CC2)sc2nc(-c3ccco3)nn12 (stereo not drawn) | 0.375%
87 | COc1ccc2oc(=O)cc(CN3CCOCC3)c2c1 | 0.172%
88 | CCn1c2ccccc2c2nnc(SCC(=O)O)nc21 | -0.808%
